Measured values: PubChem BioAssay (NCI)
The panel holds about 83,000 compounds, 20% with a hit somewhere; the sample as a whole holds those more often.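 Negative percent growth values reflect cell death: -40 means 40% of the cells present at the start died, and -100 means all died.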 The source made the active and inactive calls. The calls were made as follows: active = growth percent below 10; inactive = the rest.

Key:
Assay in all cases: NCI-60 one-dose screen, 48 h (100 = growth as untreated, 0 = no growth, -100 = all killed)
Conditions in all cases: 10 µM unless noted
[1] = system: RPMI-8226 leukemia
[2] = system: OVCAR-8 ovarian
[3] = system: OVCAR-5 ovarian
[4] = system: OVCAR-4 ovarian
[5] = system: SK-OV-3 ovarian
[6] = system: IGROV1 ovarian
[7] = system: OVCAR-3 ovarian
[8] = system: HS 578T breast
[9] = system: NCI/ADR-RES ovarian
[10] = system: BT-549 breast
[11] = system: MDA-MB-435 melanoma
[12] = system: SW-620 colon
[13] = system: MCF7 breast
[14] = system: HCT-116 colon
[15] = system: HCC-2998 colon
[16] = system: KM12 colon
[17] = system: T-47D breast

Measured: growth

O=C(O)c1ccc2c(c1)CCC2
inactive: [1] 99.8% | [2] 107% | [3] 105% | [4] 107% | [5] 107% | [6] 103% | [7] 119% | [8] 134% | [9] 111% | [10] 96.6% | [11] 115% | [12] 108% | [13] 100% | [14] 105% | [15] 115% | [16] 113%

COc1cc(C2CC(c3ccc(Nc4ccnc5cc(Cl)ccc45)cc3)=NN2C=O)cc(OC)c1OC (configuration not stated)
inactive: [1] 21.3% | [2] 74% | [3] 109% | [4] 86.3% | [5] 86.8% | [6] 106% | [8] 26.2% | [9] 73.4% | [17] 83.2% | [10] 37% | [11] 30.5% | [12] 84% | [13] 46.3% | [16] 68%
active: [7] 2.55%

Cc1ccc(C2SCC(=O)N2Cc2ccccc2)cc1 (configuration not stated)
inactive: [1] 96.7% | [2] 98.8% | [3] 101% | [4] 98.9% | [5] 103% | [6] 102% | [7] 116% | [8] 103% | [9] 103% | [17] 95.2% | [10] 99% | [11] 95.4% | [12] 107% | [14] 94.2% | [15] 90.7% | [16] 102%

Oc1ccc(CN2CCC(N3CCOCC3)CC2)c2cccnc12
inactive: [2] 19% | [3] 48.8% | [4] 30.9% | [5] 36.1% | [6] 34.9% | [7] 29.9% | [8] 24.4% | [9] 48.3% | [17] 16.3% | [10] 29.8% | [12] 22% | [15] 51.5% | [16] 20.9%
active: [1] 7.8% | [13] 9.1% | [14] 9.68%

CC1(C)CC(=O)CC2(C1)N=C(N)Nc1nc3ccccc3n12 (configuration not stated)
inactive: [1] 94.4% | [2] 104% | [3] 98.7% | [4] 91.7% | [5] 101% | [6] 90.5% | [7] 111% | [8] 137% | [9] 106% | [17] 106% | [11] 104% | [12] 109% | [13] 89.4% | [14] 96.8% | [16] 108%

O=C1N=c2cc3c(cc2=C/C1=C/c1sc(=S)n(CCc2ccc(O)cc2)c1O)OCCO3
active: [12] 5.91% | [14] 7.52%
inactive: [1] 33.4% | [2] 28.6% | [3] 64% | [4] 80.9% | [5] 105% | [6] 49% | [7] 76.1% | [8] 74.9% | [9] 64.7% | [10] 78.5% | [11] 61.1% | [13] 28.6% | [15] 29.4% | [16] 52.5%

N#Cc1nc(C#N)c(Sc2ccccc2)c(Sc2ccccc2)c1Sc1ccccc1
inactive: [8] 55.2% | [9] 20.3%
active: [1] 0.263% | [2] 3.62% | [3] -71.3% | [4] -11.9% | [5] -10.3% | [6] -67.9% | [7] -87.7% | [17] -71.7% | [11] -14.2% | [12] -67.2% | [13] -72.1% | [14] -30.7% | [15] -85.4% | [16] -85.2%

CC/C=C/C/C=C/C/C=C/C/C=C/C/C=C/C/C=C/CCC(=O)Nc1ccn([C@@H]2O[C@H](CO)[C@@H](O)C2(F)F)c(=O)n1
inactive: [1] 28.1% | [2] 10% | [3] 50.1% | [4] 73.8% | [5] 22% | [6] 57.5% | [7] 53.4% | [8] 76.1% | [9] 14.1% | [17] 28.9% | [11] 36.9% | [12] 30.8% | [13] 14.3% | [14] 12.1% | [15] 55.1% | [16] 43.5%

NS(=O)(=O)c1ccc(-n2nc(C(=O)N/N=C\c3ccc(F)cc3)cc2-c2ccc(Cl)cc2)cc1
inactive: [1] 104% | [2] 96.8% | [3] 103% | [4] 97.8% | [5] 93.5% | [6] 76.1% | [7] 99.8% | [8] 86% | [9] 106% | [17] 79.5% | [11] 94.3% | [12] 95.8% | [13] 81.3% | [14] 98% | [15] 98% | [16] 96.9%

CC1=NOC(=O)/C1=C\c1ccc(O)cc1
inactive: [1] 109% | [2] 98.3% | [3] 99.8% | [4] 106% | [5] 103% | [6] 104% | [7] 103% | [8] 98.3% | [9] 106% | [10] 107% | [11] 102% | [12] 102% | [13] 94.6% | [14] 103% | [15] 109% | [16] 101%

COC1=C(OC)C(=O)C(OC)=C(OC)C1=O
inactive: [1] 102% | [2] 93.4% | [3] 108% | [4] 42.1% | [5] 110% | [6] 101% | [7] 99.3% | [8] 97% | [9] 98% | [17] 94.2% | [11] 103% | [12] 101% | [13] 99.5% | [14] 98.6% | [15] 89.3% | [16] 100%

CC(C)(C)c1ccc(/C=C/C(=O)Nc2ccc(O)cc2)cc1
inactive: [1] 59.8% | [2] 45.7% | [3] 89.8% | [4] 73.8% | [5] 96.8% | [6] 62.2% | [7] 60.4% | [8] 80.4% | [9] 59.9% | [17] 64.4% | [10] 66.6% | [12] 71% | [13] 60.9% | [15] 97% | [16] 36.5%

O=C1/C(=C/c2ccccc2)CCc2nc3ccccc3c(/C=C/c3ccc(Cl)cc3)c21
inactive: [1] 75.9% | [2] 87.7% | [3] 108% | [4] 80.5% | [5] 81.8% | [6] 72.3% | [7] 90.1% | [8] 104% | [9] 89.4% | [17] 54% | [11] 95.6% | [12] 103% | [13] 51.8% | [15] 93.5% | [16] 91.4%

COc1ccc(NC(=O)CSc2nnc(-c3cc(-c4ccccc4)nc4ccccc34)n2-c2ccccc2)cc1
inactive: [1] 90.1% | [2] 90.4% | [3] 99.2% | [4] 90.3% | [5] 102% | [6] 92.5% | [7] 103% | [8] 94.7% | [9] 91.8% | [17] 78.4% | [11] 99.2% | [12] 101% | [13] 89.1% | [14] 92.6% | [15] 107% | [16] 98.1%

COc1ccc(-c2[nH]c(=S)n(C(CC3(C)NCC(=O)N3n3c(-c4ccccc4)cc(C)nc3=S)c3ccc(OC)cc3)c(=O)c2Br)cc1 (configuration not stated)
active: [1] -7.13%
inactive: [2] 71.2% | [3] 83.4% | [4] 54.9% | [5] 62.4% | [6] 50.6% | [7] 67.5% | [8] 40.7% | [9] 80.3% | [17] 22.8% | [11] 57.4% | [12] 37.2% | [13] 16.5% | [14] 21.8% | [16] 37%

O=c1oc2ccccc2c(Cl)c1Cl
inactive: [1] 40.6% | [2] 61% | [3] 88.1% | [4] 91.7% | [5] 94.7% | [6] 47.5% | [7] 103% | [8] 85% | [9] 86.4% | [17] 43.1% | [11] 52% | [12] 48.9% | [13] 34% | [14] 32.5% | [15] 93.1% | [16] 83.6%

O=C1Nc2ccccc2/C1=C/c1cn(C(=O)c2c(Cl)cccc2Cl)c2ccccc12
inactive: [1] 51.8% | [2] 52.3% | [3] 85% | [4] 50.4% | [5] 71.8% | [6] 25.8% | [7] 43% | [8] 64.7% | [9] 57.7% | [17] 47.7% | [10] 51.7% | [11] 85.7% | [12] 45.5% | [13] 22.9% | [16] 54.8%

C=C(C)[C@@H]1CC[C@]2(C)[C@H](CC=C3[C@@H]4CC(C)(C)CC[C@]4(C(N)=O)CC[C@]32C)[C@@]1(C)CCC#N
inactive: [2] 26.5% | [3] 47% | [4] 20% | [5] 48.1% | [6] 53.1% | [7] 23.5% | [8] 51% | [9] 35% | [17] 10.4% | [11] 17.7% | [12] 22.1% | [15] 44.7% | [16] 20.7%
active: [1] 6.44% | [13] 6.71% | [14] 9.92%

N#C/C(=C\c1ccc(-c2ccccc2F)o1)c1nc(-c2ccco2)cs1
inactive: [1] 80.3% | [2] 94.2% | [3] 78.2% | [4] 19.6% | [5] 92.6% | [6] 59.9% | [7] 89.6% | [8] 98.5% | [17] 14.5% | [11] 101% | [12] 96.1% | [13] 37.7% | [14] 93% | [15] 67.8% | [16] 63.9%
